Experimental data published in PubChem BioAssay (NCATS).
Several values for one entry are separate records, joined by “and”; a condition that tells them apart may be missing. Identical values can stand only once. Inconclusive results are not listed. A structure can be active in one record and inactive in another. Activity calls are given as the source filed them. Unless noted, calls come from the whole dose curve; as a rule, active = well fitted curve in either direction with a large enough effect (not every such curve was filed as active); inconclusive = small, poorly fitted or top-dose-only effect, or another doubt; inactive = flat fitted curve, though single readings scatter.

Legend:
[1] = AP1 Signaling Pathway (AID 357); conditions: ME-180 (cervical carcinoma) AP-1-bla reporter, EGF-induced, beta-lactamase ratio, 5 h;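 note: ME-180 reporter cells stimulated with EGF at its EC50 level; % is set by controls: 0 for no effect and ±100 for the full control effect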
Summary of the method: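 Modulation of EGF-driven AP-1 transcription was assessed with a beta-lactamase reporter in ME-180 cells. Compound and EC50 EGF were co-incubated 5 hours at 37 °C before 2.5-hour CCF4 loading at room temperature and dual-emission reading.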

[2] = NFAT Signaling Pathway (AID 444); conditions: Jurkat NFAT-bla M1, carbachol, beta-lactamase ratio, 5 h;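 note: carbachol stimulus at about its EC50 of 1 µM final; % is set by controls: 0 for no effect and ±100 for the full control effect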
Summary of the method: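 Jurkat cells with NFAT-driven β-lactamase reporter and co-expressed M1 receptor, stimulated with carbachol (final 1 uM, ~EC50), compound titration, 5 h at 37 °C. CCF4 loaded 1 h at RT; 460/530 nm ratio gave %activity and AC50.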

[3] = target: Cytochrome P450 1A2 (Homo sapiens) (UniProt P05177); experiment: p450-cyp1a2 (AID 410; calls by dose curve; note: potency is the fitted concentration of half-maximal effect;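 for activity change, negative = inhibition: -100% = full effect of reference inhibitor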); conditions: recombinant CYP1A2, luciferin-ME demethylation, luminescence; series mostly up to 57 µM
Summary of the method: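 Luminescent readout of luciferin formed from Luciferin-ME by human CYP1A2; data normalized against complete inhibition by 57 uM furafylline. Enzyme 20nM, substrate 100uM at Km, 100mM KPO4 buffer, 60 min reaction at room temperature.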

[4] = Cell Viability - Jurkat (AID 426;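 active = dose-dependent loss of cell ATP signal giving a full or clear fitted curve, ranked by lower potency value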; note: potency is the fitted concentration of half-maximal effect); conditions: qHTS
Summary of the method: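 qHTS, 1536-well; Jurkat E6-1, 5000 cells/well, complete medium; cpd 40 hr, 37 °C; CellTiter-Glo 20 min RT; luminescence. AC50 by Hill fit.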

[5] = Cell Viability - SK-N-SH (AID 435; calls by dose curve;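 note: potency is the fitted concentration of half-maximal effect; compound exposure lasted 40 h at 37 °C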); conditions: SK-N-SH neuroblastoma cell viability qHTS
Summary of the method: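 Luminescent ATP signal served as the viability read-out after 40 hours of compound treatment of human neuroblastoma SK-N-SH cells. Concentration-response data, scaled between DMSO and 100 uM tamoxifen, gave AC50 values by standard Hill modeling.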

[6] = Cell Viability - BJ (AID 421; calls by dose curve;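 note: potency is the fitted concentration of half-maximal effect; cells exposed to compound for 40 hours at 37 °C before readout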); conditions: BJ fibroblast viability, qHTS
Summary of the method: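 Cytotoxicity as drop in intracellular ATP (CellTiter-Glo, 20 min RT) after 40 hr compound exposure of BJ fibroblasts at 37 °C. Titrations scaled between DMSO and 100 uM tamoxifen, Hill-fitted for AC50.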

[7] = Cell Viability - Hek293 (AID 427;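 active = compounds whose dose-response curve shows a full or clear partial loss of cell viability, called from curve shape rather than a numeric limit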;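 note: potency is the fitted concentration of half-maximal effect; cells exposed to compound for 40 hours at 37 °C before reading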); conditions: qHTS
Summary of the method: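 Luminescent ATP content (CellTiter-Glo, 20 min at room temperature) was measured after a 40 hr, 37 °C compound exposure of HEK293 cells. AC50 values came from Hill-equation fits of qHTS concentration-response data normalized to DMSO and 100 uM tamoxifen.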

[8] = Cell Viability - HepG2 (AID 433; calls by dose curve;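 note: potency is the fitted concentration of half-maximal effect; potency for ATP loss meaning cytotoxicity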); conditions: qHTS
Summary of the method: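 Read-out is luciferase-based quantitation of cellular ATP as a measure of viable HepG2 cells after 40 h treatment at 37 °C. Signal decrease is scaled between DMSO-only and 100 uM tamoxifen controls, with AC50 fitted by the Hill equation.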

[9] = Cell Viability - MRC5 (AID 434; calls by dose curve;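 note: potency is the fitted concentration of half-maximal effect; potency reflects cytotoxicity seen as loss of intracellular ATP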); conditions: MRC5 lung fibroblast viability, qHTS
Summary of the method: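 MRC5 normal human lung fibroblasts, 1500 cells/well, exposed to compound for 40 hr at 37 C. Cellular ATP was read by CellTiter-Glo luminescence; data normalized to DMSO and 100 uM tamoxifen, with AC50 from Hill fits.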

Cytochrome P450 1A2 (Homo sapiens), sequence (P05177 whole entry, looked up): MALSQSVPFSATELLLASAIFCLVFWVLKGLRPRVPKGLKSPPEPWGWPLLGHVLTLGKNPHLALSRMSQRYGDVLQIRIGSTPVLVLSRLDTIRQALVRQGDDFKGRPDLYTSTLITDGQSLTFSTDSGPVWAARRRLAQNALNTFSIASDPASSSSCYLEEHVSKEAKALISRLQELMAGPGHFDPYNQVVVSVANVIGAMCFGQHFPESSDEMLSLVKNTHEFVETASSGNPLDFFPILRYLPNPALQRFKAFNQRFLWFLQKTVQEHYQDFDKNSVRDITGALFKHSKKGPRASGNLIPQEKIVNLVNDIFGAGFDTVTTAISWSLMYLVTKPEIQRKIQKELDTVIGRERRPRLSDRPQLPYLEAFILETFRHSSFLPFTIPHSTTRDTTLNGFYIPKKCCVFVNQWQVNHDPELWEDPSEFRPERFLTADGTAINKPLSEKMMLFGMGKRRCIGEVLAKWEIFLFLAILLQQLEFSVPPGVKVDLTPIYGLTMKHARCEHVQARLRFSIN

C[C@]12C=CC(=O)C=C1CC[C@H]1[C@@H]3C[C@@H](O)[C@](O)(C(=O)CO)[C@@]3(C)C[C@H](O)[C@@]12F
activity change, negative = inhibition ([1]; at 17.2 µM (top of the series)): -5.22% (inactive)
activity change, negative = inhibition ([2]; at 17.2 µM (top of the series)): 16.1% (inactive)

COCCc1ccc(OCC(O)CNC(C)C)cc1 (stereo unspecified)
activity change, negative = inhibition ([1]; at 17.2 µM (top of the series)): 3.62% (inactive)
activity change, negative = inhibition ([2]; at 17.2 µM (top of the series)): -25.7% (inactive)

COCC(=O)O[C@]1(CCN(C)CCCc2nc3ccccc3[nH]2)CCc2cc(F)ccc2[C@@H]1C(C)C
Potency [3]: 31.6 µM (active)
activity change, negative = inhibition ([2]; at 38 µM (top of the series)): -15.7% (inactive)

Cc1nc2c([nH]1)c(=O)n(C)c(=O)n2Cc1ccco1
activity change, negative = inhibition ([1]; at 38 µM (top of the series)): -6.02% (inactive)
activity change, negative = inhibition ([2]; at 38 µM (top of the series)): -9.82% (inactive)

CN(C)CCCN1c2ccccc2Sc2ccc(C(F)(F)F)cc21
Potency [3]: 1.58 µM (active) and 794 nM (active)
activity change, negative = inhibition ([2]; at 17.2 µM (top of the series)): -88.2% (active)

CN(C)CCCN1c2ccccc2Sc2ccccc21
activity change, negative = inhibition ([2]; at 38 µM (top of the series)): -83.6% (active)

COC(=O)[C@@H](N)Cc1ccc(O)c(O)c1
activity change, negative = inhibition ([1]; at 38 µM (top of the series)): 2.14% (inactive)
activity change, negative = inhibition ([2]; at 38 µM (top of the series)): 5.8% (inactive)

COC(=O)[C@H]1[C@H]2C[C@@H]3c4[nH]c5cc(OC)ccc5c4CCN3C[C@H]2C[C@@H](OC(=O)c2cc(OC)c(OC)c(OC)c2)[C@@H]1OC
Potency [4]: 35.9 µM (active)
Potency [5]: 46.3 µM (active)

C[C@]12CCC(=O)C=C1CC[C@@H]1[C@@H]2CC[C@@]2(C)[C@H]1CC[C@]2(O)C(=O)CO
activity change, negative = inhibition ([1]; at 17.2 µM (top of the series)): 14.7% (inactive)
activity change, negative = inhibition ([2]; at 17.2 µM (top of the series)): 2.94% (inactive)

CC1=C(C)C(=O)C(CCCCC#CCCCC#CCO)=C(C)C1=O
Potency [3]: 0.501 µM (active)

CCc1cccc(N(C)C(N)=Nc2cccc3ccccc23)c1
activity change, negative = inhibition ([2]; at 38 µM (top of the series)): -9.54% (inactive)

CCOC(=O)c1cnc2c(cnn2CC)c1NN=C(C)C
Potency [3]: 501 nM (active) and 126 nM (active)
activity change, negative = inhibition ([2]; at 38 µM (top of the series)): 6.94% (inactive)

NC(=Nc1ccccc1)Nc1ccccc1
Potency [6]: > 92 µM (inactive)
Potency [4]: > 92 µM (inactive)
Potency [7]: > 92 µM (inactive)
Potency [8]: > 92 µM (inactive)
Potency [9]: > 92 µM (inactive)
Potency [5]: > 92 µM (inactive)

CCC(=O)c1ccc2c(c1)N(CCCN(C)C)c1ccccc1S2
Potency [3]: 0.631 µM (active)
activity change, negative = inhibition ([2]; at 38 µM (top of the series)): -89.3% (active)

CCCCOCCOCCOCc1cc2c(cc1CCC)OCO2
Potency [6]: > 92 µM (inactive)
Potency [4]: > 92 µM (inactive)
Potency [7]: > 92 µM (inactive)
Potency [8]: > 92 µM (inactive)
Potency [9]: > 92 µM (inactive)
Potency [5]: > 92 µM (inactive)

CN(C)CCN(Cc1cccs1)c1ccccn1
Potency [3]: inactive and 12.6 µM (active)

COCCCC/C(=N\OCCN)c1ccc(C(F)(F)F)cc1
activity change, negative = inhibition ([1]; at 17.2 µM (top of the series)): 14.9% (inactive)
activity change, negative = inhibition ([2]; at 17.2 µM (top of the series)): 24.5% (inactive)

C[C@]12CCC(=O)C=C1CC[C@@H]1[C@@H]2C(=O)C[C@@]2(C)[C@H]1CC[C@]2(O)C(=O)CO
activity change, negative = inhibition ([1]; at 17.2 µM (top of the series)): 7.64% (inactive)
activity change, negative = inhibition ([2]; at 17.2 µM (top of the series)): -6.84% (inactive)

COCCOC(=O)C1=C(C)NC(C)=C(C(=O)OC(C)C)C1c1cccc([N+](=O)[O-])c1 (stereo unspecified)
activity change, negative = inhibition ([1]; at 17.2 µM (top of the series)): -20.8% (inactive)
activity change, negative = inhibition ([2]; at 17.2 µM (top of the series)): -7.25% (inactive)

CN(C)[C@@H]1C(=O)C(C(N)=O)=C(O)[C@@]2(O)C(=O)C3=C(O)c4c(O)ccc(Cl)c4[C@@H](O)[C@H]3C[C@@H]12
activity change, negative = inhibition ([1]; at 17.2 µM (top of the series)): -3.11% (inactive)
activity change, negative = inhibition ([2]; at 17.2 µM (top of the series)): 0.847% (inactive)

CCCN(CCC)C(=O)C(CCC(=O)O)NC(=O)c1ccccc1 (stereo unspecified)
activity change, negative = inhibition ([1]; at 17.2 µM (top of the series)): 1.43% (inactive)
activity change, negative = inhibition ([2]; at 17.2 µM (top of the series)): -1.88% (inactive)

CO[C@@]1(NC(=O)CSCC#N)C(=O)N2C(C(=O)O)=C(CSc3nnnn3C)CS[C@@H]21
activity change, negative = inhibition ([1]; at 17.2 µM (top of the series)): 6.1% (inactive)
activity change, negative = inhibition ([2]; at 17.2 µM (top of the series)): -23.9% (inactive)

O=C(O)CCCCCCCC(=O)O
Potency [3]: inactive
activity change, negative = inhibition ([2]; at 38 µM (top of the series)): -0.521% (inactive)

Fc1ccc(C(c2ccc(F)cc2)N2CCN(C/C=C/c3ccccc3)CC2)cc1
activity change, negative = inhibition ([1]; at 17.2 µM (top of the series)): -10.9% (inactive)
activity change, negative = inhibition ([2]; at 17.2 µM (top of the series)): -88.5% (active)

OC(CCN1CCCCC1)(c1ccccc1)C1CCCCC1 (stereo unspecified)
activity change, negative = inhibition ([1]; at 17.2 µM (top of the series)): 5.32% (inactive)
activity change, negative = inhibition ([2]; at 17.2 µM (top of the series)): -77.3% (active)

CSc1ccc(C(=O)c2[nH]c(=O)[nH]c2C)cc1
activity change, negative = inhibition ([1]; at 38 µM (top of the series)): -4.8% (inactive)
activity change, negative = inhibition ([2]; at 38 µM (top of the series)): -2.92% (inactive)

COc1ccc2c(c1OC)C(=O)O[C@@H]2[C@H]1c2c(cc3c(c2OC)OCO3)CCN1C
activity change, negative = inhibition ([1]; at 17.2 µM (top of the series)): -3.96% (inactive)
activity change, negative = inhibition ([2]; at 17.2 µM (top of the series)): -10.3% (inactive)

Cc1nnc(SCC2=C(C(=O)O)N3C(=O)[C@@H](NC(=O)Cn4cnnn4)[C@H]3SC2)s1
activity change, negative = inhibition ([1]; at 17.2 µM (top of the series)): 6.59% (inactive)
activity change, negative = inhibition ([2]; at 17.2 µM (top of the series)): -25% (inactive)

O=c1[nH]c(=O)n([C@H]2C[C@H](O)[C@@H](CO)O2)cc1Br
Potency [6]: > 92 µM (inactive)
Potency [7]: > 92 µM (inactive)
Potency [8]: > 92 µM (inactive)
Potency [9]: > 92 µM (inactive)
Potency [5]: > 92 µM (inactive)

CN1CCN(C2=Nc3ccccc3Oc3ccc(Cl)cc32)CC1
Potency [3]: 3.16 µM (active)
activity change, negative = inhibition ([2]; at 17.2 µM (top of the series)): -75.6% (active)

CCCCCCCC/C=C\CCCCCCCC(=O)NCc1ccc(O)c(OC)c1
Potency [3]: 20 µM (active)

C=CCc1ccccc1OCC(O)CNC(C)C (stereo unspecified)
activity change, negative = inhibition ([1]; at 17.2 µM (top of the series)): 12.6% (inactive)
activity change, negative = inhibition ([2]; at 17.2 µM (top of the series)): 5.58% (inactive)

CC(=O)OCC1=C(C(=O)O)N2C(=O)[C@@H](NC(=O)Cc3cccs3)[C@H]2SC1
activity change, negative = inhibition ([1]; at 17.2 µM (top of the series)): -3.26% (inactive)
activity change, negative = inhibition ([2]; at 17.2 µM (top of the series)): 0.294% (inactive)

COc1ccc(CN(CCN(C)C)c2ccccn2)cc1
Potency [3]: inactive
Potency [6]: > 92 µM (inactive)
Potency [4]: > 92 µM (inactive)
Potency [7]: > 92 µM (inactive)
Potency [8]: > 92 µM (inactive)
Potency [9]: > 92 µM (inactive)
Potency [5]: > 92 µM (inactive)
activity change, negative = inhibition ([2]; at 17.2 µM (top of the series)): -25.9% (inactive) and -22.5% (inactive)
activity change, negative = inhibition ([2]; at 38 µM (top of the series)): -21.9% (inactive)
